Screens deposited in PubChem BioAssay by National Center for Advancing Translational Sciences (NCATS).
An excerpt weighted towards active compounds, which were near 7.3% of everything screened.
NPC1 prom act: qHTS Assay for NPC1 Promoter Activators | Huh7 NPC1 promoter luciferase reporter, 24 h | Potency, µM (titrated, usually from 9.22 µM), for the others: top-dose activation, hits mostly activators | 320,000 compounds, 2.4% hits; further: % of control where 0% means no effect; nearly all actives have a fitted effect of over 60% in size
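Stably transfected Huh7 (NPC1 promoter→luciferase), 1500 cells/well in Opti-MEM + 10% FBS, 2 h settle, then compound 24 h at 37 °C. Luminescence after 10 min with Amplite reagent.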
FLuc counter: qHTS profiling assay for firefly luciferase inhibitor/activator using purifed enzyme and Km concentrations of substrates (counterscreen for miR-21 project); Luciferin 4-monooxygenase (Photinus pyralis), P08659; purified FLuc, Km substrates, luminescence inhibition; Potency, µM (highest dose often 57.5 µM), for inactives: at the top dose activity change, negative = inhibition, most hits filed as inhibitors; 360,000 compounds, 6.9% hits;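 further: plate controls were vehicle for no effect and reference inhibitor for full effect; nearly all actives have a fitted effect of over 55% in size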
Target sequence (P08659 whole entry, looked up): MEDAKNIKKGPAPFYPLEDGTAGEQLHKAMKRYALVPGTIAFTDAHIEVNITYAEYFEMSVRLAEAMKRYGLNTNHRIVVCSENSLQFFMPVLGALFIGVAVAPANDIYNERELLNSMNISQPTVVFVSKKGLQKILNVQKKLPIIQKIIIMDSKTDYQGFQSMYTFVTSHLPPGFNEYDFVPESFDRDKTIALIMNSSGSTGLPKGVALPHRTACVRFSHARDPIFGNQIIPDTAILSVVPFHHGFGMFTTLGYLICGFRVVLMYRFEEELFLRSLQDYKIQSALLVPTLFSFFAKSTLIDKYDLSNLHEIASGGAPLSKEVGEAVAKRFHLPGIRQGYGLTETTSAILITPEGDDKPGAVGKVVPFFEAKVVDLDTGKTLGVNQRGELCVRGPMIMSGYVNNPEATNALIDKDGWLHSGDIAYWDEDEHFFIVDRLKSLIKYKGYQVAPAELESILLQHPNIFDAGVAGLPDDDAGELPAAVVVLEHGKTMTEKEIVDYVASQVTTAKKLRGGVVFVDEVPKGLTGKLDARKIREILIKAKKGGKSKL
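Purified P. pyralis luciferase, 10 nM final, with Km-level 10 uM D-luciferin and 10 uM ATP in 50 mM Tris acetate pH 7.5, 10 mM Mg acetate, 0.01% Tween-20, 0.05% BSA; 6-point qHTS titration about 60 µM downward; luminescence read.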
ELG1 genotoxic: qHTS screen for small molecules that induce genotoxicity in human embryonic kidney (HEK293T) cells expressing luciferase-tagged ELG1; HEK293T ELG1-luciferase reporter, luminescence, 16 h; Potency, µM (series often up to 46 µM), inactives show at the highest dose activity change, positive = activation, most hits filed as activators; 330,000 compounds, 1.3% hits; AID 504466, 2011; further: % of control where 0% means no effect; nearly all actives have a fitted effect of over 60% in size
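Reporter readout depends on ELG1 protein level, which increases with genetic stress. After 16 hr compound exposure at 37 °C, luciferase activity was quantified using ONE-Glo.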
Luc counter: Counterscreen for Luciferase (Kinase-Glo TM) Inhibition. Luciferin 4-monooxygenase (Photuris pensylvanica), Q27757. Kinase-Glo luciferase, ATP luminescence, 8 min. Potency, µM (top dose mostly 38.3 µM), for inactives: at the top dose activity change, negative = inhibition, most hits filed as inhibitors. 200,000 compounds, 0.28% hits. AID 1379, 2008; further: on the % scale 0 is the no-effect control and ±100 the full control effect; nearly all actives have a fitted effect of over 60% in size
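Inhibition of Kinase-Glo luciferase light generation was assessed at 10 uM ATP in pH 7.2 imidazole buffer, with luminescence measured after eight minutes at ambient temperature.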
SMN2 splice up: qHTS Assay for Enhancers of SMN2 Splice Variant Expression | HEK293 SMN2-luciferase splicing reporter, luminescence, 30-36 h | Potency, µM (series often up to 46.1 µM), for the others: top-dose activity change, positive = activation, most hits filed as activators | 210,000 compounds, 2.8% hits; further: % of control where 0% means no effect; nearly all actives have a fitted effect of over 55% in size
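qHTS luciferase splicing reporter: luminescence rises when SMN2 exon 7 is included in transfected HEK293 cells. Compound exposure lasted 30-36 h at 37C, with 4.5 mM final sodium butyrate as control, followed by a ONE-Glo read.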
Rab9 promoter act: qHTS Assay for Rab9 Promoter Activators; Potency, µM (titrated, usually from 9.22 µM), without a hit: at the top dose activation, negative = inhibition, actives largely listed as activators; Huh7 Rab9 promoter-luciferase reporter, luminescence, 24 h; 320,000 compounds, 2.8% hits; further: % of control where 0% means no effect; nearly all actives have a fitted effect of over 60% in size
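Cells were plated at 1500 per well in reduced-serum medium with 10% FBS and left 2 h. Compound in DMSO was then added for 24 h at 37 °C. Reporter signal was read by luminescence after 10 min with luciferase detection reagent.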
The depositor's hits bear a star; ? = inconclusive; . = no result shown; [ ] = dose if it differs, or a comment. The call rests on the fitted dose curve; in most records, active means well fitted curve in the direction sought with a large enough effect; inconclusive means small, poorly fitted or top-dose-only effect, or another doubt; inactive means no such curve, though single readings can be large; an effect the other way counts as inactive or inconclusive. Potency means the concentration at half of the fitted maximal effect.

SMILES	NPC1 prom act	FLuc counter	ELG1 genotoxic	Luc counter	SMN2 splice up	Rab9 promoter act
Cn1c(=O)c2[nH]c(-c3ccccc3O)nc2n(C)c1=O	25%	-17%	-6%	-1%	-2%	-5%
Cc1ccc(NC(=O)c2ccc3c(=O)n4c(nc3c2)CCC4)cc1F	3.2µM*	.	?	.	.	2.5µM*
COc1ccccc1C(=O)NCCC(=O)Nc1nc2ccccc2[nH]1	2%	-14%	23µM*	.	.	-2%
NS(=O)(=O)c1ccc(N/C=C/C(=O)c2ccc(Br)cc2)cc1	?	-13%	?	1%	?	2.8µM*
O=C(/C=C/c1ccccc1)Nc1cccnc1Cl	2.2µM*	12µM*	18µM*	.	.	2.2µM*
CCOc1ccccc1-n1nnnc1SCC(=O)NC(=O)Nc1ccc2c(c1)OCCO2	1%	-16%	-1%	-2%	-15%	1%
COc1cccc(-c2nnc3sc(-c4cccs4)nn23)c1	3.2µM*	?	16%	-3%	?	2.8µM*
CCCCCCCC1=Cc2ccc(F)cc2C(C(C(C)=O)C(=O)OC)N1C(=O)OC (stereo unspecified)	.	.	.	-1%	6%	.
O=C(CSc1nc(-c2ccccc2)nc2c1Cc1ccccc1O2)Nc1ccc(C(=O)O)cc1	4%	7.6µM*	0%	-3%	-15%	7%
COc1ccc(-c2cc(CNS(=O)(=O)c3ccc(NC(C)=O)cc3)on2)cc1	0%	-1%	-4%	.	.	1%
CCOc1ccc(N(CC(=O)Nc2cc(C)cc(C)c2)S(C)(=O)=O)cc1	?	?	6%	.	.	13%
O=C(O)c1cccc(NC2=Nc3cccc4cccc2c34)c1	0.45µM*	0.48µM*	7.3µM*	.	.	?
CCOC(=O)CC(CC(C)=O)C(=O)OCC (stereo unspecified)	.	.	.	-1%	1%	.
c1cncc(-c2nc3c(ccc4ccccc43)[nH]2)c1	?	11µM*	7%	-1%	8%	?
COc1ccc2c(c1)CCC/C2=N\Nc1nc(C(=O)NN)cs1	22%	1.3µM*	5%	.	.	2%
CC(C)CNS(=O)(=O)c1cc(C(=O)N2CCOCC2)c(Cl)cc1Cl	-3%	6%	-3%	-1%	-4%	-3%
CCc1nn2c(-c3ccco3)ccnc2c1-c1ccccc1	.	?	.	.	12%	.
O=C(CSc1cccs1)Nc1ccc2ccccc2c1	?	21µM*	?	-8%	9%	?
Cc1ccc(CONC(=O)c2ccc(Cl)cc2)cc1	0%	?	?	.	.	?
COc1ccc(NC(=O)c2cc3c(=O)n(Cc4ccco4)ccc3nc2C)c(OC)c1	.	-6%	.	.	.	.
Cc1ccc(NC(=O)CCCc2nnc3n(C)c(=O)c4sccc4n23)cc1F	.	2%	.	.	-3%	.
Oc1ccc(-c2cn3cc(C(F)(F)F)ccc3n2)cc1	0.79µM*	0.67µM*	2.1µM*	-16%	0.89µM*	0.5µM*
Nc1ccccc1SC1CC(=O)N(c2ccc(Cl)c(Cl)c2)C1=O (stereo unspecified)	-4%	2%	-5%	.	.	-3%
Cc1ccc(C)c(Cn2c(C3CC(=O)N(c4ccccc4C)C3)nc3ccccc32)c1 (stereo unspecified)	.	-5%	.	.	.	.
CC(C)(C)OC(=O)N1CCC(c2c(C(=O)NCCCN3CCc4ccccc4C3)cnn2-c2ccccc2)CC1	.	0%	.	.	.	.
SMILES	NPC1 prom act	FLuc counter	ELG1 genotoxic	Luc counter	SMN2 splice up	Rab9 promoter act
Cc1ccc(Cl)cc1N1CCN(c2ncnc3onc(C)c23)CC1	.	-6%	.	.	.	.
COc1ccc(C2CC(=O)c3cc(-c4nc(-c5cccc([N+](=O)[O-])c5)cs4)c(=O)n(-c4ccccc4N)c3C2)cc1 (stereo unspecified)	.	-6%	.	.	12%	.
O=C(N/N=C/c1cccnc1)c1ccc(O)cc1	12%	?	2%	.	.	3%
O=C(NCC(c1ccc2c(c1)OCO2)N1CCOCC1)c1ccccc1F (stereo unspecified)	.	-9%	.	.	.	.
O=C(CS(=O)(=O)c1ccccc1)Nc1ccc(S(=O)(=O)Nc2ncccn2)cc1	-2%	2%	-1%	1%	-5%	0%
COc1cccc(Cn2cccc(NC(=O)Nc3ccccc3C)c2=O)c1	-7%	5%	-7%	-2%	.	0%
O=C(CN1C(=O)CCc2cc(S(=O)(=O)N3CCOCC3)ccc21)NCc1ccccc1Cl	.	0%	.	.	.	.
CCOC(=O)c1cc2ccc3ccccc3c2s1	?	5.4µM*	?	-1%	?	?
O=C1/C(=C/c2ccncc2)CCC/C1=C\c1ccncc1	-40%	0%	-23%	1%	-106%	-32%
O=C(Nc1ccc(F)cc1)c1ccc2ncsc2c1	2.2µM*	24µM*	?	.	.	3.5µM*
COc1ccc2nc(C)cc(N/N=C/c3ccccc3)c2c1	-2%	9.5µM*	4%	.	.	-5%
N#Cc1ccsc1NC(=O)CN(Cc1ccccc1)Cc1ccccc1	-4%	-16%	0%	4%	-25%	-4%
O=C(CSc1nc(-c2ccccc2)no1)N1CCN(c2ccccc2F)CC1	.	-17%	.	.	.	.
CCN1CCN(c2nnc(-c3ccccc3)c3ccccc23)CC1	2%	-5%	-3%	.	.	0%
Cc1ccc(NC(=O)c2cccc(OCc3c(C)noc3C)c2)cc1	9%	24µM*	3%	-3%	-5%	1%
COc1ccccc1NC(=O)Nc1nc(CC(=O)N2CCN(c3ccccc3OC)CC2)cs1	-12%	17µM*	-11%	.	.	-1%
CCOc1ccc(-c2cc(N3C(=O)Nc4ccccc4N3O)on2)cc1	15%	2.4µM*	2%	-1%	16%	16%
Cc1ccccc1NC(=O)c1c(C)oc2ccc(O)c(CN3CCN(C)CC3)c12	.	-7%	.	.	1%	.
Cc1ccnc(NS(=O)(=O)c2ccc(NC(=O)CSc3nc(-c4ccccc4)cc(=O)[nH]3)cc2)n1	-1%	13µM*	1%	-1%	-5%	-12%
CCN1C(=O)c2ccc(C(=O)Nc3ncc(C)s3)cc2C1=O	18%	1.7µM*	?	-14%	13%	?
CCn1nc(C)c(Br)c1-c1nc(-c2cccc(C)c2)no1	2.5µM*	?	0%	.	.	27%
O=C(Nc1cccc(C(F)(F)F)c1)c1c(O)c2ccccc2[nH]c1=O	0%	-10%	-1%	.	.	7%
CCOc1ccc(/C=C/C(=O)Oc2ccccc2)cc1	-4%	1.5µM*	5%	.	.	12%
